Screens (PubChem)
This excerpt belongs to a sample that is enriched for hits.
MLL CXXC-DNA inh: inhibitors of human MLL CXXC domain-DNA interaction; MLL-CXXC / FITC-HOXA9 DNA fluorescence polarization; AID 2662; Q03164; 0.037% of 290,000 active; Potency, µM (titrated, usually from 115 µM), for inactives: at the highest dose activity change, negative = inhibition, hits mostly inhibitors; active means well fitted inhibition curve with a large enough effect in the polarisation, with a control signal flat, not every such curve was filed as active; inconclusive means small, poorly fitted or top-dose-only effect, or effect the other way, or a change in a side signal; inactive means no such curve, though single readings can be large or run the other way; the % refers to the polarisation; further: potency means the concentration at half of the fitted maximal effect
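Purified MLL-CXXC (added from a 7 uM solution) was preincubated 5 min at ambient with pinned compounds in 50 mM Tris-HCl pH 7.5, 50 mM NaCl, 1 mM DTT, 0.05% BSA. Fluorescein-labeled HOX-A9 DNA (50 nM solution) followed, 30 min, then polarization read.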
Menin-MLL FL inh: inhibitors of human menin-MLL interaction, wild-type MLL peptide; 290,000 tested, under 10 active; FP activity change, % at 61.4 µM; Fluorescence polarization, fluorescein-MLL peptide displacement from menin; active means well fitted curve in the direction sought with a large enough effect in the polarisation, not every such curve was filed as active; inconclusive means small, poorly fitted or top-dose-only effect, or effect the other way, or a change in a side signal; inactive means no such curve, though single readings can be large or run the other way; the % refers to the polarisation; further: % of control where 0% means no effect
Menin-MLL TR inh: displaces Texas Red mutant MLL peptide from human menin; AID 1768; Menin + Texas Red MLL mutant peptide, fluorescence polarization; Potency, µM (doses to about 61.6 µM), for the others: at the highest dose FP activity change, negative = inhibition, actives largely listed as inhibitors; O00255; 0.23% of 270,000 active; active means well fitted inhibition curve with a large enough effect in the polarisation, with a control signal flat, not every such curve was filed as active; inconclusive means small, poorly fitted or top-dose-only effect, or effect the other way, or a change in a side signal; inactive means no such curve, though single readings can be large or run the other way; the % refers to the polarisation; further: potency means the concentration at half of the fitted maximal effect; % of control where 0% means no effect
Target sequence (O00255 whole entry, looked up): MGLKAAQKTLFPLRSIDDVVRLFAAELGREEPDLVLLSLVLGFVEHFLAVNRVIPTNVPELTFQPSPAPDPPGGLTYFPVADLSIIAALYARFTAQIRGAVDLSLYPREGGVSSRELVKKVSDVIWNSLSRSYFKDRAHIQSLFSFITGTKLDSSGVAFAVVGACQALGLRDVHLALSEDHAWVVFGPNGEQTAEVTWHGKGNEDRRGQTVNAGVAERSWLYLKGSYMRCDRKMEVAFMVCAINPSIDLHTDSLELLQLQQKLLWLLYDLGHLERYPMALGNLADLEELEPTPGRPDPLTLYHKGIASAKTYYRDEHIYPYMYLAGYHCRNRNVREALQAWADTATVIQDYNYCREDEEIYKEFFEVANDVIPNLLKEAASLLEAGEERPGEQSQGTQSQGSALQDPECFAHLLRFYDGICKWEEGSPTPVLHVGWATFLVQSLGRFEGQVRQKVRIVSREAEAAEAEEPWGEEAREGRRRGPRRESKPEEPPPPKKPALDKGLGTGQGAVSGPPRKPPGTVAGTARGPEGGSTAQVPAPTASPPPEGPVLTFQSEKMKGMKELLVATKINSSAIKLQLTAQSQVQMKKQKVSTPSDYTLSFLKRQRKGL
GALK inhibitor: blocks human galactokinase activity; Purified GALK, Kinase-Glo residual ATP luminescence; Potency, µM (doses to about 57.5 µM), inactives show at the highest dose activity change, negative = inhibition, usual class: inhibitors; 0.007% of 270,000 active; AID 1868; further: potency means the concentration at half of the fitted maximal effect; on the % scale 0 is the no-effect control and ±100 the full control effect
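Compounds were pin-transferred into ATP buffer (35 uM final), then GALK plus galactose (5 nM, 100 uM final) was added. After 1 h at room temperature, Kinase-Glo Plus was added and luminescence read after 10 min.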
ASM inhibitor: inhibitors of human secretory acid sphingomyelinase | P17405 | placental ASM, HMU-PC fluorogenic substrate, 60 min | Potency, µM (top dose mostly 57.5 µM), for the others: at the highest dose activity change, negative = inhibition, actives largely listed as inhibitors | 0.006% of 340,000 active | AID 504937; further: potency means the concentration at half of the fitted maximal effect
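Fluorogenic HMU-PC substrate (9 uM final) is turned over by placental ASM in 60 min at 37 C after a 10 min compound preincubation. Reaction ended by alkaline stop (pH 10), with fluorescence read at 386/447 nm.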
* = called active by the depositor; [ ] = remark or other dose. Unless noted, the call rests on the fitted dose curve; in most records, active means well fitted curve in the direction sought with a large enough effect; inconclusive means small, poorly fitted or top-dose-only effect, or another doubt; inactive means no such curve, though single readings can be large; an effect the other way counts as inactive or inconclusive.

How did COc1cccc(-c2cc(C(=O)Nc3nc4ccccc4s3)c3ccccc3n2)c1 do in these assays?
MLL CXXC-DNA inh: 1.1%; Menin-MLL FL inh: 3.9; Menin-MLL TR inh: 28.2µM*; GALK inhibitor: 0.3%; ASM inhibitor: -12.6%

How did CC(=O)N1CCN(c2ccc(NCc3ccc(C)s3)cc2)CC1 do in these assays?
MLL CXXC-DNA inh: 0.5%; Menin-MLL FL inh: 0.2; Menin-MLL TR inh: -4.1%[11.7 µM]; GALK inhibitor: 2.7%; ASM inhibitor: 2.0%

What do the screens show for `COc1ccc(OC)c(N)c1`?
MLL CXXC-DNA inh: 0.6%; Menin-MLL FL inh: -9.1; Menin-MLL TR inh: 25.1µM*; GALK inhibitor: 0.8%; ASM inhibitor: -2.4%

Results for N#CCCn1c(=O)c(-c2ccc(Cl)cc2)nc2cnc(Nc3ccccc3)nc21 ?
Menin-MLL FL inh: inconclusive; Menin-MLL TR inh: 10µM*

Results for CCOC(=O)C1=C(CSc2nc(CC)c(C)cc2C#N)OC(N)=C(C#N)C1c1ccccc1 (stereo not given) ?
MLL CXXC-DNA inh: 21.1%; Menin-MLL FL inh: 15.2; Menin-MLL TR inh: -2.3%; GALK inhibitor: 1.8%; ASM inhibitor: 6.0%

Results for CC(=O)NN1C(=O)/C(=C2/Sc3ccc(Cl)cc3N2C)SC1=S ?
MLL CXXC-DNA inh: -3.5%; Menin-MLL FL inh: 20.5; Menin-MLL TR inh: 35.5µM*; GALK inhibitor: 0.0%; ASM inhibitor: 0.5%

Results for N=C1SC(c2ccccc2)C(=O)N1c1ncc(Cc2ccccc2Cl)s1 (stereo not given) ?
MLL CXXC-DNA inh: 13.5%; Menin-MLL FL inh: 5.6; Menin-MLL TR inh: 14.1µM*; GALK inhibitor: -0.7%; ASM inhibitor: -4.4%

Results for CC1(C)Cc2c(c(-c3ccccc3)[nH]c(=O)c2C#N)CS1 ?
MLL CXXC-DNA inh: -2.0%; Menin-MLL FL inh: 1.6; Menin-MLL TR inh: -27.7%; GALK inhibitor: -1.3%; ASM inhibitor: 19.9%

What do the screens show for `COc1ccc(C(=O)Nc2ccc(NC(=O)c3cccs3)cc2)cc1Cl`?
MLL CXXC-DNA inh: 3.3%; Menin-MLL FL inh: 3.7; Menin-MLL TR inh: 7.08µM*; GALK inhibitor: -1.1%; ASM inhibitor: 6.3%

Results for O=c1[nH]n(-c2ccccc2)c(=O)c(Cl)c1Cl ?
MLL CXXC-DNA inh: 0.2%; Menin-MLL FL inh: 1.7; Menin-MLL TR inh: 12.6µM*; GALK inhibitor: -0.5%; ASM inhibitor: -3.1%

How did C[C@]12CC[C@@H]3c4ccc(O)cc4CC[C@H]3[C@@H]1CCC2OC(=O)CCC1CCCC1 (stereo not given in full) do in these assays?
MLL CXXC-DNA inh: 4.6%; Menin-MLL FL inh: -0.9; Menin-MLL TR inh: 20.3%

What do the screens show for `O=C(Nc1nc2ccccc2s1)c1cc(-c2ccco2)nc2ccccc12`?
MLL CXXC-DNA inh: 24.1%; Menin-MLL FL inh: 6.2; Menin-MLL TR inh: -1.6%; GALK inhibitor: -3.8%; ASM inhibitor: 57.1%

Results for CCC(=Nc1ccc(N)cc1)C1=C(O)C(C(=O)OC)C(C)(C)CC1=O (stereo not given) ?
MLL CXXC-DNA inh: 3.3%; Menin-MLL FL inh: inconclusive; Menin-MLL TR inh: 31.6µM*; GALK inhibitor: -5.6%; ASM inhibitor: -0.3%

Results for COc1cc(/C=N/NC(=O)C2COc3ccccc3O2)ccc1O (stereo not given) ?
MLL CXXC-DNA inh: -4.3%; Menin-MLL FL inh: -1.7; GALK inhibitor: -3.4%; ASM inhibitor: 41.4%

Results for COc1ccc(N/N=C(/C#N)S(=O)(=O)c2nsc(C)c2C#N)cc1 ?
MLL CXXC-DNA inh: -12.7%; Menin-MLL FL inh: 4.1; Menin-MLL TR inh: inconclusive; GALK inhibitor: inconclusive; ASM inhibitor: -9.1%

Results for C=CCN1c2ccccc2[C@]23C[C@@H](C(=O)OC)N(S(=O)(=O)c4ccc5c(c4)OCCN5C)C2=NC(C(=O)OC)=C(C(=O)OC)[C@H]13 ?
Menin-MLL FL inh: 0.6[11.7 µM]; Menin-MLL TR inh: -13.0%[11.7 µM]

How did CCC(=O)Nc1cc2nn(-c3ccc(OC)cc3)nc2cc1C do in these assays?
MLL CXXC-DNA inh: -6.6%; Menin-MLL FL inh: 5.0; Menin-MLL TR inh: 3.0%; GALK inhibitor: -0.8%; ASM inhibitor: 25.5%

What do the screens show for `CC(C)N1CC2=C(OC(N)=C(C#N)C2c2cccnc2)/C(=C/c2cccnc2)C1` (stereo not given)?
MLL CXXC-DNA inh: -22.0%; Menin-MLL FL inh: -10.4; Menin-MLL TR inh: 25.1µM*; GALK inhibitor: 2.5%; ASM inhibitor: 5.8%
